Compound activity from PubChem BioAssay.
JMJD2A Tudor = inhibitors of human JMJD2A Tudor domain; O75164; AlphaScreen JMJD2A-Tudor / H3K4me3 peptide binding; Potency, µM (titrated, usually from 114 µM), for the others: at the top dose activity change, negative = inhibition, most hits filed as inhibitors; actives 4.4% (n = 390,000); AID 504339; further: potency means the concentration at half of the fitted maximal effect; on the % scale 0 is the no-effect control and ±100 the full control effect; nearly all actives have a fitted effect of over 50% in size
Target sequence (O75164 whole entry, looked up, the tested form may be a part): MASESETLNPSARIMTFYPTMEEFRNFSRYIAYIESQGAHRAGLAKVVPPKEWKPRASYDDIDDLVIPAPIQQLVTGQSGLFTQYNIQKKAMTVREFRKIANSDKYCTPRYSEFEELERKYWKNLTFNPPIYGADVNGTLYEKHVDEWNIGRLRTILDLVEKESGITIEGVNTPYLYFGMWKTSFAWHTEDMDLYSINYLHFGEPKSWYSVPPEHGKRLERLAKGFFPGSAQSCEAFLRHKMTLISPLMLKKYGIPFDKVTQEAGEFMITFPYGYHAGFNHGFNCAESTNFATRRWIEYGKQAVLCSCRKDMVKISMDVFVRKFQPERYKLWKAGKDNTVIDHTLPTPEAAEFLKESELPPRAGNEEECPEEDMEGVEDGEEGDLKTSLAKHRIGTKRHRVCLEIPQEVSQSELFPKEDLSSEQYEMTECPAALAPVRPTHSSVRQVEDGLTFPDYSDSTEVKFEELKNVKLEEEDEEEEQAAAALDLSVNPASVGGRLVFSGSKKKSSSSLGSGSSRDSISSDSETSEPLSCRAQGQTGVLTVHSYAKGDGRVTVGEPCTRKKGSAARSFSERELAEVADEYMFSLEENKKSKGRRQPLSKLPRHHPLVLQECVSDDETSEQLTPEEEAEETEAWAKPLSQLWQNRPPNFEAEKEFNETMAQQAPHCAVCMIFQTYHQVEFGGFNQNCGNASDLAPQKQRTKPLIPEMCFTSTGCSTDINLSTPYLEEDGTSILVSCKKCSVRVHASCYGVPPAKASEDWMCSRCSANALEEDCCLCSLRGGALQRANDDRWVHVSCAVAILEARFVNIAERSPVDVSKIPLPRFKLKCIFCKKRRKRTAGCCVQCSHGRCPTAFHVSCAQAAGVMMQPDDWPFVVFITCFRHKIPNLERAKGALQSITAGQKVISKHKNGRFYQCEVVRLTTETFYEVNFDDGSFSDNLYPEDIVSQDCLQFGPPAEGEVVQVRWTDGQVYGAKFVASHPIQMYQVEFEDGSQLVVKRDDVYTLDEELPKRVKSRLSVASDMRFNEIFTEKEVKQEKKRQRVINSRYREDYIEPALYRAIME
HP1b binding inh = inhibitors of HP1-beta chromodomain binding to methylated histone tails. P83916. Potency, µM (top dose mostly 114 µM), for the others: top-dose activity change, negative = inhibition, usual class: inhibitors. AlphaScreen HP1-beta / biotin-H3K9me3 peptide binding. actives 0.56% (n = 390,000); further: potency means the concentration at half of the fitted maximal effect; nearly all actives have a fitted effect of over 70% in size
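AlphaScreen: HP1-beta (50 nM) preformed 30 min with biotin-H3(1-18)K9me3 peptide (50 nM) in PBS pH 7.4, 0.01% Tween-20. Compound added for 30 min at RT, then streptavidin donor/nickel chelate acceptor beads (10 ug/mL) for 30 min.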
Six1-Eya2 blk = Six1/Eya2 interaction inhibition | AlphaScreen GST-Six1/His-Eya2 binding, biochemical; active compounds read low | activity change, % (no concentration beside the values) | actives 0.56% (n = 360,000); in the data active means activity change below about -65%; inconclusive means mostly about -30% to -63%; further: on the % scale 0 is the no-effect control and ±100 the full control effect
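Six1/Eya2 binding was read as AlphaScreen signal after compounds were pinned into GST-Six1 plus His-tagged Eya2 (5X stock 250/500 nM) in pH 8.0 Tris/NaCl/TCEP buffer, beads added, then incubated 1 h, 37 C, dark.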
CtBP-E1A inh = inhibitors of CtBP/E1A interaction | AlphaScreen GST-E1A/His-CtBP binding, 1536-well; active compounds read low | activity change, % (concentration not given with the values) | actives 0.49% (n = 340,000); in the data active means activity change below about -65%; inconclusive means mostly about -30% to -63%; further: on the % scale 0 is the no-effect control and ±100 the full control effect
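GST-E1A and His-tagged CtBP (125 nM each as 5X stock) were preincubated with pin-transferred compound for 2 h at 37 °C in the dark, then glutathione donor and nickel acceptor beads were added for 1 h before AlphaScreen reading.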
BAZ2B inh = BAZ2B (human) inhibition; Q9UIF8; AlphaScreen BAZ2B-H3K14Ac peptide displacement; Potency, µM (doses to about 114 µM), without a hit: at the top dose activity change, negative = inhibition, usual class: inhibitors; actives 4.4% (n = 360,000); further: potency means the concentration at half of the fitted maximal effect; on the % scale 0 is the no-effect control and ±100 the full control effect; nearly all actives have a fitted effect of over 60% in size
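Multi-concentration screen (max 110 uM) measuring displacement of acetylated histone H3 peptide from BAZ2B by AlphaScreen, using 50 nM protein, 50 nM peptide and 10 ug/mL streptavidin donor plus Ni-chelate acceptor beads.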
G9a block = inhibitors of human histone lysine methyltransferase G9a; Q96KQ7; G9a H3K9 monomethylation, AlphaScreen, 2 h; Potency, µM (doses to about 102 µM), inactives show at the top dose activity, negative = inhibition, usual class: inhibitors; actives 8.8% (n = 350,000); further: potency means the concentration at half of the fitted maximal effect; on the % scale 0 is the no-effect control and ±100 the full control effect; nearly all actives have a fitted effect of over 75% in size
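G9a (20 nM) preincubated 15 min RT with compounds, then 500 nM biotinylated H3K9 peptide and 20 uM SAM added; 2 h RT reaction. Monomethyl-H3K9 product detected by AlphaScreen with anti-H3K9me1 antibody, streptavidin donor and anti-rabbit IgG acceptor beads.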
The depositor's hits bear a star; [ ] = dose if it differs, or a comment. Compounds with a hit are over-represented: about 10% of the library has one in this group of screens. Unless noted, the call rests on the fitted dose curve; in most records, active means well fitted inhibition curve with a large enough effect; inconclusive means small, poorly fitted or top-dose-only effect; inactive means no such curve, though single readings can be large or run the other way.

Results for Cc1ccc2c(c1)CCCN2C(=O)Nc1ccc2c(c1)OCO2 ?
JMJD2A Tudor: 56µM*; HP1b binding inh: -37%; Six1-Eya2 blk: -12; CtBP-E1A inh: -12; BAZ2B inh: inconclusive; G9a block: inconclusive

Results for CC(=O)N(C)/C=C1\Sc2ccccc2C1=O ?
JMJD2A Tudor: 1%; HP1b binding inh: 31%; Six1-Eya2 blk: -8; CtBP-E1A inh: -7; BAZ2B inh: -29%; G9a block: 3%

Results for Cc1cc2oc(=O)cc(CN3CCCc4ccccc43)c2cc1C ?
JMJD2A Tudor: -17%; HP1b binding inh: 36%; Six1-Eya2 blk: -5; CtBP-E1A inh: -9; BAZ2B inh: -31%; G9a block: 8.9µM*

How did Cc1cc(N=Nc2ccc(Cl)cc2)cc(CN2CCOCC2)c1O do in these assays?
JMJD2A Tudor: 16µM*; HP1b binding inh: 40µM*; Six1-Eya2 blk: inconclusive; CtBP-E1A inh: inconclusive; BAZ2B inh: 10µM*; G9a block: 7.9µM*

What do the screens show for `CC1CCc2sc(NC(=S)NC(=O)c3ccccc3)c(C#N)c2C1` (stereo unspecified)?
JMJD2A Tudor: -19%; HP1b binding inh: -11%; Six1-Eya2 blk: -16; CtBP-E1A inh: -10; BAZ2B inh: inconclusive; G9a block: 35µM*

Results for Cc1cc(NC(=O)CSc2nnc(-c3ccco3)o2)no1 ?
JMJD2A Tudor: -14%; HP1b binding inh: 41%; Six1-Eya2 blk: -74*; CtBP-E1A inh: -90*; BAZ2B inh: inconclusive; G9a block: 2%[59 µM]

Results for O=C(CCC(=O)N1CC2CCCN2c2ccccc21)NCc1ccccc1F (stereo unspecified) ?
JMJD2A Tudor: 45µM*; HP1b binding inh: 35%; BAZ2B inh: -32%; G9a block: -26%[59 µM]

How did O=C(NCc1cccs1)C(=O)NCC(c1ccco1)N1CCN(c2ccccc2F)CC1 (stereo unspecified) do in these assays?
JMJD2A Tudor: -14%[11.4 µM]; HP1b binding inh: 27%; Six1-Eya2 blk: -4; CtBP-E1A inh: 0; BAZ2B inh: -21%; G9a block: -34%

What do the screens show for `O=C(NNc1ccccc1C(F)(F)F)c1sccc1Br`?
JMJD2A Tudor: -13%; HP1b binding inh: 52%; Six1-Eya2 blk: -4; BAZ2B inh: -12%; G9a block: 18µM*

Results for COc1ccc(NC(=O)C(=O)NCCc2csc3nc(-c4ccccc4F)nn23)cc1OC ?
JMJD2A Tudor: -4%; HP1b binding inh: 27%[57 µM]; BAZ2B inh: 0%; G9a block: 8%[59 µM]

How did CCOC(=O)C(CC)Sc1ncnc2sc3c(c12)CCCC3 (stereo unspecified) do in these assays?
JMJD2A Tudor: 114%; HP1b binding inh: 130%; BAZ2B inh: 180%; G9a block: 168%[59 µM]

Results for CC(=O)c1ccc(NC(=O)/C(=C\c2ccccc2)NC(=O)/C=C/c2ccccc2)cc1 ?
JMJD2A Tudor: -13%; HP1b binding inh: 33%; Six1-Eya2 blk: 0; CtBP-E1A inh: -2; BAZ2B inh: -1%; G9a block: -3%

How did CCc1nnc(NC(=O)CN2CCN(c3ccccc3OC)CC2)s1 do in these assays?
JMJD2A Tudor: 56µM*; HP1b binding inh: inconclusive; Six1-Eya2 blk: 5; CtBP-E1A inh: 5; BAZ2B inh: 18%; G9a block: inconclusive

How did Cc1cc2oc(C(=O)Nc3ccc(S(=O)(=O)N(C)c4ccccc4)cc3)cc(=O)c2cc1C do in these assays?
JMJD2A Tudor: 6%; HP1b binding inh: 20%; BAZ2B inh: 0%; G9a block: 8%[59 µM]

What do the screens show for `O=c1oc2c(F)cc(F)cc2cc1S(=O)(=O)c1ccc(F)cc1`?
JMJD2A Tudor: -26%; HP1b binding inh: 57%; BAZ2B inh: 12%; G9a block: -4%[59 µM]

What do the screens show for `O=C(O)C1CC=CCC1C(=O)Nc1cccc([N+](=O)[O-])c1` (stereo unspecified)?
JMJD2A Tudor: -10%; HP1b binding inh: 30%; Six1-Eya2 blk: 2; BAZ2B inh: 89µM*; G9a block: inconclusive
